Compounds with a hit are over-represented: about 21% of the library has one in this group of screens.
Pf growth 96h: Primary qHTS for delayed death inhibitors of the malarial parasite plastid, 96 hour incubation | P. falciparum luciferase reporter growth, 96 h | Potency, µM (series often up to 28.7 µM), most hits filed as inhibitors | 6.9% of 320,000 active
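P. falciparum expressing integrated firefly luciferase, in erythrocytes at 2% hematocrit, 0.05% parasitemia, incubated with compounds 96 h at 37 C, 5% CO2. Growth inhibition read as loss of luminescence; two-generation exposure targets delayed-death apicoplast inhibitors.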
Shiga inhibitor: A qHTS for Small Molecule Inhibitors of Shiga Toxin | Vero cells, Shiga toxin protein synthesis inhibition reporter | inhibition, % at 38.7 µM | 9.2% of 290,000 active; in the data active = inhibition mostly above about 28%, no sharp cut-off; inactive = mostly below about 43%
Cycloheximide cs: Cycloheximide Counterscreen for Small Molecule Inhibitors of Shiga Toxin; max response, %; AID 2314, 2010; cell reporter, cycloheximide protein synthesis inhibition counterscreen; 12% of 300,000 active; in the data active = max response mostly above about 13%, no sharp cut-off; inactive = mostly below about 14%; note: read at 38.3 µM for the half of the compounds with a filed dose
Pf growth 48h: Primary qHTS for delayed death inhibitors of the malarial parasite plastid, 48 hour incubation. AID 504832, 2011. P. falciparum luciferase growth in erythrocytes, 48 h. Potency, µM (titrated, usually from 28.7 µM), usual class: inhibitors. 5.9% of 310,000 active
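Growth was read as firefly luciferase luminescence after a 48 h, 37 C, 5% CO2 exposure of compounds to reporter-bearing P. falciparum cultures (0.1% parasitemia, 2% hematocrit final) in Albumax-supplemented RPMI 1640.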
HCMV inh: qHTS Assay for inhibitors of the human cytomegalovirus (HCMV). HFF cells, HCMV-luciferase reporter, 72 h; hits give low values. activity change, negative = inhibition, % at 57.5 µM. 4.5% of 410,000 active. AID 1259415, 2018; in the data active = activity change below about -60%; inconclusive = no clear call, values can overlap the other calls; inactive = above about -39%
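After 16 h attachment at 37C, HFF cells received test compound and HCMV-luciferase (1 PFU/cell); reporter luminescence read 72 h later, data normalized against buffer-only and known inhibitor Salinomycin.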
HCV inhibitor: qHTS Assay for Inhibitors of Hepatitis C Virus (HCV) | Huh7.5.1 HCVcc-Cre infection, luciferase reporter, 44 h | 3.4% of 340,000 active | AID 651820, 2012 | Potency, µM (titrated, usually from 41.8 µM), actives largely listed as inhibitors
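Cells seeded at 1,000/well and cultured 4 h, then compounds added followed by HCVcc-Cre virus (~0.5 moi). After 44 h further culture, luciferase substrate was added, plates held 15 min at room temperature, and luminescence read for 15 sec.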
A number is an active result; [ ] = dose if it differs, or a comment. Unless noted, calls come from the whole dose curve; as a rule, active = well fitted inhibition curve with a large enough effect; inconclusive = small, poorly fitted or top-dose-only effect, or another doubt; inactive = no such curve, though single readings can be large or run the other way.

How did COC(=O)CN(C#N)c1nc(NC(C)C)nc(NC(C)C)n1 do in these assays?
Pf growth 96h: inactive; Shiga inhibitor: inactive; Cycloheximide cs: inactive; Pf growth 48h: inactive; HCMV inh: inactive; HCV inhibitor: inactive

How did C/C(=N\NC(=O)c1cccc(F)c1)c1cccc(NC(=O)c2ccc(F)cc2)c1 do in these assays?
Pf growth 96h: inactive; Shiga inhibitor: 26.4; Cycloheximide cs: 34.9; Pf growth 48h: inactive; HCMV inh: inconclusive; HCV inhibitor: inactive

Results for O=C(Nc1cc2c(cc1Br)OCCCO2)c1ccccc1 ?
Pf growth 96h: inactive; Shiga inhibitor: 123; Cycloheximide cs: 78; Pf growth 48h: inactive; HCMV inh: inactive; HCV inhibitor: inactive

How did COc1ccc(OC)c2c(N3CC(C)OC(C)C3)cc(C(F)(F)F)nc12 (centres undefined) do in these assays?
Pf growth 96h: inactive; Shiga inhibitor: 78.3; Cycloheximide cs: 20.5; Pf growth 48h: inactive; HCMV inh: inactive; HCV inhibitor: inactive

How did O=C1Nc2ccccc2C12OCCCO2 do in these assays?
Pf growth 96h: inconclusive; Shiga inhibitor: inactive; Cycloheximide cs: inactive; Pf growth 48h: inactive; HCMV inh: inactive; HCV inhibitor: inactive

What do the screens show for `COc1ccc(CN(C(=O)CN2C(=O)C(C)Oc3ccccc32)C2CCCC2)c(OC)c1` (centres undefined)?
Pf growth 96h: 8.3µM; Shiga inhibitor: inactive; Cycloheximide cs: inactive; Pf growth 48h: 4.7µM; HCMV inh: inactive; HCV inhibitor: inactive

How did CC(C)NC(=O)CSCc1c(F)cccc1Cl do in these assays?
Pf growth 96h: inactive; Shiga inhibitor: inactive; Cycloheximide cs: 8.4; Pf growth 48h: inactive; HCMV inh: inactive; HCV inhibitor: inactive

Results for O=C(O)CCC(=O)NNC(=O)COc1ccc(Cl)cc1Cl ?
Pf growth 96h: inactive; Shiga inhibitor: inactive; Cycloheximide cs: inactive; Pf growth 48h: inactive; HCMV inh: -79; HCV inhibitor: inactive

How did CCc1nnc(NC(=O)CCC(=O)Nc2ccccc2)s1 do in these assays?
Pf growth 96h: inactive; Shiga inhibitor: inactive; Cycloheximide cs: inactive; Pf growth 48h: inactive; HCMV inh: inactive; HCV inhibitor: inactive

Results for CCOc1ccccc1NC(=O)C(OC(=O)c1ccc(N(C)C)cc1)c1ccccc1 (centres undefined) ?
Pf growth 96h: inconclusive; Shiga inhibitor: inactive; Cycloheximide cs: inactive; Pf growth 48h: inconclusive; HCMV inh: inactive; HCV inhibitor: 11µM

How did Fc1ccc(Nc2ncnc3onc(-c4cccc(Cl)c4)c23)c(F)c1 do in these assays?
HCMV inh: inactive

How did O=S(=O)(NCCc1csc2nc(-c3ccc(Cl)cc3)nn12)c1cccs1 do in these assays?
HCMV inh: inactive

Results for CN1/C(=C/C(=O)c2cccs2)Sc2ccccc21 ?
Pf growth 96h: inactive; Shiga inhibitor: inactive; Cycloheximide cs: 43; HCMV inh: inactive

How did CC(C)Cc1nn2c(=O)cc(COC(=O)c3cccc(NS(C)(=O)=O)c3)nc2s1 do in these assays?
HCMV inh: inactive

What do the screens show for `O=C(Nc1ccc(C(F)(F)F)cc1)c1cc(S(=O)(=O)NC2CCCCCC2)ccc1F`?
HCMV inh: -77.6

Results for Cc1ccc2nc(SCC(=O)c3ccc(O)cc3O)[nH]c2c1 ?
Pf growth 96h: inconclusive; Shiga inhibitor: 49; Cycloheximide cs: 46; Pf growth 48h: inactive; HCMV inh: inactive; HCV inhibitor: inactive

Results for N#Cc1cnc(=S)n(-c2cc(C(F)(F)F)cc(C(F)(F)F)c2)c1N ?
HCMV inh: inactive

How did Cc1cc(C(=O)NN=C(Cc2ccccc2)Cc2ccccc2)c(C)o1 do in these assays?
Pf growth 96h: inactive; Shiga inhibitor: 84.0; Cycloheximide cs: 28.5; Pf growth 48h: inactive; HCMV inh: inconclusive; HCV inhibitor: inactive

How did CCOc1ccccc1NC(=O)COC(=O)CC(C)(C)CC1=NS(=O)(=O)c2ccccc2N1 do in these assays?
Pf growth 96h: inactive; Shiga inhibitor: inactive; Cycloheximide cs: inactive; Pf growth 48h: inactive; HCMV inh: inactive; HCV inhibitor: inconclusive

What do the screens show for `COc1ccc(C2/C=C\CN(C(=O)C3CCCCC3)C(C)C(=O)N2Cc2ccc(F)cc2)cc1` (centres undefined)?
Shiga inhibitor: inactive; Cycloheximide cs: inactive

How did COc1cc(/C=C/C(=O)NCc2nc3ccccc3[nH]2)cc(OC)c1OC do in these assays?
Pf growth 96h: inconclusive; Shiga inhibitor: inactive; Cycloheximide cs: inactive; Pf growth 48h: inconclusive; HCMV inh: inactive; HCV inhibitor: inactive

Results for CC(C)CN1C(=O)c2ccc(C(=O)Nc3ccccc3C(=O)O)cc2C1=O ?
Pf growth 96h: inactive; Shiga inhibitor: 71; Cycloheximide cs: 55; Pf growth 48h: inactive; HCMV inh: inactive; HCV inhibitor: inactive

What do the screens show for `C=C(C)CSc1nc2sc3c(c2c(=O)n1-c1ccccc1)CCC(C)C3` (centres undefined)?
HCMV inh: inactive

What do the screens show for `Cn1nnnc1Sc1ncnc2scc(-c3ccccc3)c12`?
Pf growth 96h: inactive; Shiga inhibitor: inactive; Cycloheximide cs: inactive; Pf growth 48h: 12µM; HCMV inh: -67; HCV inhibitor: inactive

What do the screens show for `O=C1SCC(c2ccccc2)=NN1Cc1ccccc1`?
Pf growth 96h: inconclusive; Shiga inhibitor: inactive; Cycloheximide cs: inactive; Pf growth 48h: inactive; HCMV inh: inactive; HCV inhibitor: inactive

What do the screens show for `Cc1cc(Cl)ccc1OCC(=O)Nc1nc(-c2cccs2)cs1`?
Pf growth 96h: inactive; Shiga inhibitor: inactive; Cycloheximide cs: inactive; Pf growth 48h: inactive; HCMV inh: inactive; HCV inhibitor: inactive

How did Cc1cc(C(C)(C)C)cc(C)c1CCNC(=O)c1c(C)noc1C do in these assays?
Pf growth 96h: 8.3µM; Pf growth 48h: 13µM; HCMV inh: inconclusive; HCV inhibitor: 11µM

What do the screens show for `CC(=O)N1CCc2cc(S(=O)(=O)NC(C(=O)Nc3nc(C)cs3)C(C)C)ccc21` (centres undefined)?
Pf growth 96h: inactive; Shiga inhibitor: inactive; Cycloheximide cs: inactive; Pf growth 48h: inactive; HCMV inh: -61; HCV inhibitor: inactive

Results for CCN1CCN(c2cc(C)c3cc(NC(=O)c4cncc(Br)c4)ccc3n2)CC1 ?
Pf growth 96h: 1.9µM; Shiga inhibitor: inactive; Cycloheximide cs: inactive; Pf growth 48h: 0.1µM; HCMV inh: inconclusive; HCV inhibitor: 5.6µM

How did Cc1[nH]c2ccccc2c1/C=C/c1nc2ccccc2c(=O)n1CCO do in these assays?
Pf growth 96h: inactive[1.15 µM]; Shiga inhibitor: 49; Cycloheximide cs: 25; Pf growth 48h: 9.3µM; HCMV inh: inactive; HCV inhibitor: inconclusive

What do the screens show for `CCc1ncc(CN2CCCC(C(=O)Nc3cccc(-c4cccc(C)c4)c3)C2)cn1` (centres undefined)?
Pf growth 96h: inactive; Shiga inhibitor: inactive; Cycloheximide cs: inactive; Pf growth 48h: inactive; HCMV inh: inactive; HCV inhibitor: inactive

Results for CCCCOc1ccc(S(N)(=O)=O)cc1 ?
Pf growth 96h: inactive; Shiga inhibitor: inactive; Cycloheximide cs: inactive; Pf growth 48h: inactive; HCMV inh: inactive; HCV inhibitor: inactive

How did CC1Oc2ccccc2N(Cc2ccccc2F)C1=O (centres undefined) do in these assays?
Pf growth 96h: inconclusive; Shiga inhibitor: inactive; Cycloheximide cs: inactive; Pf growth 48h: inactive; HCMV inh: inactive

Screening results (PubChem)
